Where “and” joins values, the source holds several entries; their conditions need not be identical. Identical values can stand only once. This is part of a sample that, as a whole, favours compounds with a hit. Of some 79,000 tested, about 15% had one in any assay. The source holds several records for some structures; these can differ, active in one and inactive in another. Calls of active or inactive are those of the source. Rule as the data show it: active = growth inhibition above about 70%; inactive = the rest.
Assay: NCI Yeast Anticancer Drug Screen. Data for the mlh1 rad18 strain (AID 175)
Details: S. cerevisiae mlh1 rad18 strain growth inhibition, stronger effect = higher value
Protocol: Growth inhibition of yeast strains with defined genetic alterations is measured as a screen for potential anti-cancer activity. Selected strains with alterations in DNA damage repair or cell cycle control were exposed to compounds and growth inhibition was measured relative to vehicle treated controls. The strain used in this assay is mlh1 rad18

[1] = at 5.0 µM (retest, dose inferred, filed as 0.5)
[2] = at 50.0 µM (retest, dose inferred, filed as 5.0)

| SMILES | growth inhibition [1] | growth inhibition [2] | growth inhibition (at 50.0 µM) |
| --- | --- | --- | --- |
| O=C1C=CC(=CC=C2C=CN(CCCCCCCCCCCO)C=C2)C=C1 | 10% (inactive) and 37% (inactive) | 80% (active) and 1% (inactive) | 88% (active) and 59.2% (inactive) |
| CN(C)CCC(=O)c1cccc([N+](=O)[O-])c1 | 11% (inactive) | 96% (active) | 33.4% (inactive) and 96.8% (active) |
| CC(=O)OCC(OC(C)=O)C(OC(C)=O)C(OC(C)=O)C(OC(C)=O)C(/C=N/Nc1ccccc1)=N/Nc1ccccc1 (configuration not stated) | 26% (inactive) and -3% (inactive) | 93% (active) and -1% (inactive) | 95.2% (active) and 40.5% (inactive) |
| CCCCCCCCCCCCCCCCBr | 6% (inactive) | -5% (inactive) | 99.2% (active) |
| CCOC(=O)c1c[nH]c2cc(C(F)(F)F)ccc2c1=O | 56% (inactive) | 99% (active) | 1.5% (inactive) |
| CC(c1ccccc1)c1ccc(O)cc1 (configuration not stated) | 0% (inactive) | 90% (active) | 53.2% (inactive) and 92.3% (active) |
| c1ccc(-c2cnc(-c3ccc(-c4ncc(-c5ccccc5)o4)cc3)o2)cc1 | 5% (inactive) | -10% (inactive) | -20.6% (inactive) |
| CCOC(=O)c1c[nH]c2c(ccc3cccnc32)c1=O | 2% (inactive) and -1% (inactive) | 84% (active) and 79% (active) | 37.7% (inactive) and 79.8% (active) |
| CN(C)c1ccc(/C=C/c2cc[n+](C)c3ccccc23)cc1 | -8% (inactive) and -21% (inactive) | 93% (active) and 80% (active) | 97.7% (active) |
| [N-]=[N+]=NC(=O)Nc1cccc(C(F)(F)F)c1 | 8% (inactive) | 98% (active) | 98.8% (active) |
| COc1cc2c(cc1O)C1CN(C2)Cc2cc(OC)c(O)cc21 | 14% (inactive) | 80% (active) | 74.3% (active) |
| O=c1[nH]c2cc([N+](=O)[O-])ccc2nc1/C=C(\O)c1ccc([N+](=O)[O-])cc1 | 6% (inactive) | 77% (active) | 68.4% (inactive) and -1.4% (inactive) |
| c1ccc(CSC(SCc2ccccc2)(c2ccccc2)c2ccccc2)cc1 | 22% (inactive) | 92% (active) | 13.7% (inactive) and 81.3% (active) |
| Clc1ccc2c(c1)[nH]c1c2nc2ccccn21 | 11% (inactive) | 98% (active) | -14.4% (inactive) and 80.4% (active) |
